{"source": "PubChem BioAssay AID588852", "about": "(The Scripps Research Institute Molecular Screening Center, 2011)", "note": "About 4,600 (1.3%) of roughly 360,000 compounds were called active. Only a selection was taken, and actives are over-represented in it overall. A number with no mark means an inactive call.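 How the source made its calls: active means percent inhibition above its own plate's cutoff, namely the mean of that plate's compound wells plus 3 SD; inactive means the rest.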", "data": [{"biological_target": "Muscarinic acetylcholine receptor M1 (Homo sapiens) (UniProt P11229)", "sequence (P11229 whole entry, looked up)": "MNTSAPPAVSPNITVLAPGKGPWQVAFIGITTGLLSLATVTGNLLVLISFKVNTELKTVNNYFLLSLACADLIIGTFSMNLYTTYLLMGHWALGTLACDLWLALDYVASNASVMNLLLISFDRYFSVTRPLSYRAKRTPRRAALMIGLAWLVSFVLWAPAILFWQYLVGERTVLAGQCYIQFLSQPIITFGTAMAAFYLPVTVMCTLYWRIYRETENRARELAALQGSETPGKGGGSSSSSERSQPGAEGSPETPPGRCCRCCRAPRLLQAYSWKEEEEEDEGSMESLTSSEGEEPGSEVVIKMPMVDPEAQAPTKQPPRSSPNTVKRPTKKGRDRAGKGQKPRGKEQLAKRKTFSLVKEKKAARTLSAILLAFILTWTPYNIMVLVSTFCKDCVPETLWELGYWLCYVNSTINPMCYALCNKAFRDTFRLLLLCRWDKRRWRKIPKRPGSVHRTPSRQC", "test": "CHRM1 blockers of acetylcholine calcium response – CHO-K1 cells, Fluo-8 calcium fluorescence, 1536-well, primary screen (AID 588852);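 further: peak over basal fluorescence ratio during 140 s after agonist addition; 0% = ACh EC80 plus DMSO and 100% = DMSO alone without agonist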", "conditions": "CHO-K1 hM1, Fluo-8 calcium fluorescence, ACh EC80 antagonist; at 3 µM; active compounds read high", "values": [{"compound": "O=C1CCCC2=C1C(c1cccs1)n1nc(SCc3ccccc3)nc1N2", "note": "(configuration not stated)", "inhibition": "-6.44%"}, {"compound": "CC1CCCCN1CCCNC(=O)Cn1ncc2c([nH]c3ccccc32)c1=O", "note": "(configuration not stated)", "inhibition": "3.02%"}, {"compound": "CN(C)c1cc[n+](Cc2ccccc2)cc1", "inhibition": "21.7%"}, {"compound": "COc1ccccc1C(=O)NC(CCSC)C(=O)N1CCN(C(C)=O)CC1", "note": "(configuration not stated)", "inhibition": "-18.2%"}, {"compound": "Cc1nc2c(OCc3cccc(Cl)c3)cccn2c1N(C)CC1CC1", "inhibition": "68.1% (active)"}, {"compound": "C=CCC1(CC=C)CCCN1C(=O)c1cc(COc2ccc(-n3cncn3)cc2)on1", "inhibition": "38.7% (active)"}, {"compound": "CC(=O)Nc1ccc(S(=O)(=O)N2CCC(C(=O)NC3CC3)CC2)cc1", "inhibition": "-7.82%"}, {"compound": "CC1CN(S(=O)(=O)c2ccc(C(=O)NN3CCN(C)CC3)cc2)CC(C)O1", "note": "(configuration not stated)", "inhibition": "9.23%"}, {"compound": "COc1ccc(C2CC(c3cccs3)=NN2C(=O)COC(=O)c2cc3ccccc3cc2O)cc1OC", "note": "(configuration not stated)", "inhibition": "-1.73%"}, {"compound": "CN1OC[C@@H]2CN(S(=O)(=O)c3cccc4ccccc34)[C@H](c3ccc(N4CCCCC4)cc3)C[C@@H]21", "inhibition": "5.74%"}, {"compound": "C[C@H]1CN([C@@H](C)CO)C(=O)CCCn2nncc2CO[C@@H]1CN(C)Cc1ccc(Oc2ccccc2)cc1", "inhibition": "35.8% (active)"}, {"compound": "CCCn1c(C2CCCN2c2nc(-c3ccc(C)cc3)cs2)nc2cc(Cl)c(N3CCCCC3)cc21", "note": "(configuration not stated)", "inhibition": "-10.7%"}, {"compound": "COc1cccc(CNC(=O)CCC2CCCN(Cc3ccc(OC(F)F)cc3)C2)c1", "note": "(configuration not stated)", "inhibition": "20.6%"}, {"compound": "Fc1ccccc1CCNc1nnnn1-c1ccccc1", "inhibition": "-15.4%"}, {"compound": "Cc1ccc(S(=O)(=O)N2CCC(C(=O)N[C@@H](C)C(=O)NCc3ccccc3)CC2)cc1", "inhibition": "4.54%"}, {"compound": "COCc1cc(=O)[nH]c(-c2ccc(C(F)(F)F)cc2)n1", "inhibition": "-16.9%"}, {"compound": "Cn1c(CCN2CCN(c3ccccn3)CC2)nc2cc(NS(=O)(=O)c3ccc(F)cc3)ccc21", "inhibition": "69.9% (active)"}, {"compound": "CN1CCN(c2ccc([N+](=O)[O-])c(Sc3nc4ccccc4[nH]3)c2)CC1", "inhibition": "-0.69%"}, {"compound": "O=C(NCC(O)c1nc2ccccc2[nH]1)c1ccc(Br)cc1", "note": "(configuration not stated)", "inhibition": "-13.3%"}, {"compound": "C/C(=N\\NC(=O)c1ccc2ccccc2c1)c1cccnc1", "inhibition": "-15.4%"}, {"compound": "COC(C)(C)[C@]12CC(O)(C(C)C)ON1[C@H]1CCCCC1N2O", "note": "(some centres not stated)", "inhibition": "2.96%"}, {"compound": "C=C1C(=O)[C@]23C[C@H]1CCC2[C@@]1(C)C(C[C@@H]3O)[C@](C)(C(=O)O)CC[C@@H]1O", "note": "(some centres not stated)", "inhibition": "-14.8%"}, {"compound": "CCc1ccc2c(c1)NC(=O)C2(C)Cc1ccc(OC(F)(F)F)cc1", "note": "(configuration not stated)", "inhibition": "-13.1%"}, {"compound": "COc1ccc(Cl)cc1-c1cc(C(=O)Nc2cc(OC)c(OC)c(OC)c2)[nH]n1", "inhibition": "0.33%"}, {"compound": "CC1=NC2(CCCc3c2no[n+]3[O-])N(O)C1(C)C", "note": "(configuration not stated)", "inhibition": "0.36%"}, {"compound": "CC(C)C(c1nnnn1C(C)(C)C)N1CCN(Cc2cccnc2)CC1", "note": "(configuration not stated)", "inhibition": "-13.5%"}, {"compound": "CC#CC[N+](C)(C)CCCCCC", "inhibition": "-12.7%"}, {"compound": "CCN(C(=O)COC(=O)c1c(C)nn(-c2ccccc2)c1Cl)c1c(N)n(Cc2ccccc2)c(=O)[nH]c1=O", "inhibition": "-4.94%"}, {"compound": "O=C(Nc1cccc(Cl)c1N1CCOCC1)c1ccc2c(c1)OCCO2", "inhibition": "-6.53%"}, {"compound": "O=C(N=C1SC2CS(=O)(=O)CC2N1c1ccccc1)c1ccccc1", "note": "(configuration not stated)", "inhibition": "-9.89%"}, {"compound": "O=C(NNC(=O)c1ccc(-c2ccccc2)cc1)Nc1ccccc1", "inhibition": "-2.91%"}, {"compound": "CSc1nsc(SC)c1NC(=O)OC1CCCCC1", "inhibition": "-9.68%"}, {"compound": "Cc1nc(-c2nnc(SCC(=O)Nc3cc(C(F)(F)F)cc(C(F)(F)F)c3)n2C)cs1", "inhibition": "-3.69%"}, {"compound": "COc1ccc(OC)c(C2C3=C(N=c4s/c(=C\\c5cccc(O)c5)c(=O)n42)c2ccccc2CC3)c1", "note": "(configuration not stated)", "inhibition": "-14.9%"}, {"compound": "O=S1(=O)C[C@@H](N2CCN(CCO)CC2)[C@H](COCc2ccccc2)N1", "inhibition": "8.79%"}, {"compound": "CC(C)C1CC2=C(C(=O)OC(C)(C)O2)C(c2ccc(F)cc2)O1", "note": "(configuration not stated)", "inhibition": "-37.3%"}, {"compound": "CCc1noc(C)c1C(=O)N1CCCSC1=Nc1ccccc1OC", "inhibition": "3.24%"}, {"compound": "COc1ccc(-c2cc(C(=O)NCCCN3CCCC3=O)c3ccccc3n2)cc1OC", "inhibition": "19.9%"}, {"compound": "CCCOc1ccc(F)cc1-c1cc(C(=O)Nc2ccc(F)c(Cl)c2)[nH]n1", "inhibition": "58.9% (active)"}, {"compound": "CCOC(=O)N1CCN(C(=O)c2nn(-c3ccc(C)cc3)c(=O)c3c2c2ccccc2n3C)CC1", "inhibition": "3.41%"}, {"compound": "CCCc1nc2ccccc2c(C(=O)OCc2nnc(-c3cc(OC)c(OC)c(OC)c3)o2)c1CC", "inhibition": "24.3% (active)"}, {"compound": "CCCc1noc2c1/C(=N\\O)CCC2", "inhibition": "-7.37%"}, {"compound": "Cc1ccc(NC(=O)C(C)c2cccc(C(=O)c3ccccc3)c2)cc1", "note": "(configuration not stated)", "inhibition": "28.2% (active)"}, {"compound": "CN(C(=O)CN1CCN(c2cc(-c3ccc(OCc4ccccc4)cc3)ncn2)CC1)c1ccccc1", "inhibition": "30.1% (active)"}, {"compound": "CCOC(=O)c1ccn(S(=O)(=O)c2ccc(C)cc2)c1-c1ccccc1", "inhibition": "13.3%"}, {"compound": "CCc1nc2nc(C)c(NS(=O)(=O)c3ccc4c(c3)CCCC4)c(=O)n2[nH]1", "inhibition": "12.2%"}, {"compound": "COc1cccc(/C=N/Nc2cc(C)nc(-c3ccccc3O)n2)c1O", "inhibition": "37% (active)"}, {"compound": "Cc1ccc(S(=O)(=O)Nc2ccc3ncccc3c2)cc1", "inhibition": "28.8% (active)"}, {"compound": "c1ccc2c(c1)OCC(CNc1ncnc3nc[nH]c13)O2", "note": "(configuration not stated)", "inhibition": "101% (active)"}, {"compound": "CC(=O)NC(c1cccs1)c1cc(Br)c2cccnc2c1O", "note": "(configuration not stated)", "inhibition": "-13.2%"}, {"compound": "CN(Cc1ccccc1)C(=O)CCC1CCN(C(=O)c2ccco2)CC1", "inhibition": "31.3% (active)"}, {"compound": "CCC(=O)c1ccc(N2CCN(C(=O)c3cc([N+](=O)[O-])ccc3F)CC2)c(F)c1", "inhibition": "11.9%"}, {"compound": "Cc1ccc(C(=O)OCC(=O)N2CCCCCC2)cc1S(=O)(=O)N1CCOCC1", "inhibition": "-0.5%"}, {"compound": "Cc1ccc(S(=O)(=O)NC(C)C(=O)NCc2ccc(Cl)cc2)cc1", "note": "(configuration not stated)", "inhibition": "5.87%"}, {"compound": "COc1cc(C(C(=O)NC2CCCC2)N(Cc2ccccc2)C(=O)c2snc(C(N)=O)c2N)ccc1O", "note": "(configuration not stated)", "inhibition": "0.09%"}, {"compound": "COc1ccc(S(=O)(=O)NCCOc2ccccc2)cc1F", "inhibition": "-7.76%"}, {"compound": "CN(Cc1ccccc1F)c1cc2c(c3c1ccn3C)C1CCC2O1", "note": "(configuration not stated)", "inhibition": "-40.5%"}, {"compound": "O=C(NN1C(=O)C2C3C=CC(O3)C2C1=O)c1ccccc1", "note": "(configuration not stated)", "inhibition": "-6.53%"}, {"compound": "O=C(COc1ccccc1F)Nc1nc(-c2ccccn2)cs1", "inhibition": "-7.13%"}, {"compound": "COc1ccc(C(=O)NC2CCCc3c2cnn3-c2cccc(C)c2C)c(OC)n1", "note": "(configuration not stated)", "inhibition": "46.9% (active)"}, {"compound": "CCC1C(=O)NCCN1C(=O)c1ccc2nc(Cc3ccc(OC)cc3)oc2c1", "note": "(configuration not stated)", "inhibition": "-5.11%"}, {"compound": "O=C(CCc1ccc(S(=O)(=O)N2CCOCC2)cc1)OCC(=O)c1ccc(Br)cc1", "inhibition": "9.26%"}, {"compound": "COc1ccc(NC(=O)COC(=O)C2COc3ccccc3O2)cc1", "note": "(configuration not stated)", "inhibition": "-2.48%"}, {"compound": "Cn1c(SCC(=O)N2CCCCC2)nc2c(c1=O)SCC2", "inhibition": "17.4%"}, {"compound": "COc1cc(/C=N/Nc2ccc(C)cc2)cc(Br)c1O", "inhibition": "1.92%"}, {"compound": "CCNCCC(=O)N1c2ccccc2Sc2ccc(NC(=O)OCC)cc21", "inhibition": "56% (active)"}, {"compound": "Cc1ccc(CN(C)C[C@@H]2OCc3cnnn3CCCC(=O)N([C@@H](C)CO)C[C@H]2C)cc1", "inhibition": "-6.67%"}, {"compound": "O=C(O)C(c1cccs1)C1(O)CCCCC1", "note": "(configuration not stated)", "inhibition": "-1.29%"}, {"compound": "O=C(c1ccccc1Oc1ccccc1)N1CCN(c2ccc(F)cc2)CC1", "inhibition": "4.1%"}, {"compound": "COc1ccc(NC(=O)c2cccc(Cl)c2)c[n+]1[O-]", "inhibition": "-8.94%"}, {"compound": "Fc1ccc(-n2c(Cc3ccccc3)nnc2SCc2nc(-c3ccc(Cl)cc3)no2)cc1", "inhibition": "-1.38%"}, {"compound": "c1ccc2cc(OCCN3CCCC3)ccc2c1", "inhibition": "-1.41%"}, {"compound": "O=C(Nc1cccc(Cl)c1)c1cncn1-c1ccc(F)cc1", "inhibition": "-4.54%"}, {"compound": "Cc1ccc(-c2cnc(C(O)c3cc(Cl)cc(Cl)c3)[nH]2)cc1", "note": "(configuration not stated)", "inhibition": "10.3%"}, {"compound": "CCc1cccc(NC(=O)COC(=O)C2CCN(c3ccc(C(F)(F)F)cn3)CC2)c1", "inhibition": "2.01%"}, {"compound": "COc1ccc2cc(C(=O)NCC3CCCO3)[nH]c2c1", "note": "(configuration not stated)", "inhibition": "-11.4%"}, {"compound": "CCCCCCCCCCOC(=O)Cn1c(COc2cccc(OC)c2)[n+](C)c2ccccc21", "inhibition": "58.2% (active)"}, {"compound": "Clc1cccc(Cl)c1Cn1nnc(-c2cccs2)n1", "inhibition": "-2.1%"}, {"compound": "CCCCc1nc2ccc(F)cc2cc1C", "inhibition": "-6.44%"}, {"compound": "Cc1cccc(NS(=O)(=O)c2ccc([N+](=O)[O-])cc2)n1", "inhibition": "-16.4%"}, {"compound": "COc1ccc(-n2c(=O)[nH]c3cc(C(=O)NCCc4ccc(OC)c(OC)c4)ccc3c2=O)c(OC)c1", "inhibition": "-8.11%"}, {"compound": "Cc1nn(Cc2ccc(C(=O)N3N=C(C(F)F)CC3(O)C(F)F)cc2)c(C)c1[N+](=O)[O-]", "note": "(configuration not stated)", "inhibition": "-0.52%"}, {"compound": "O=C(CSc1nc(=O)n2ccccc2n1)Nc1ccc2c(c1)OCCO2", "inhibition": "35.3% (active)"}, {"compound": "COc1ccc(CNC(=O)C(C)NCc2ccccc2Cl)cc1", "note": "(configuration not stated)", "inhibition": "1.81%"}, {"compound": "CSc1ncccc1C(=O)N1CCCC(Nc2ccc(F)c(F)c2)C1", "note": "(configuration not stated)", "inhibition": "-21.9%"}, {"compound": "CCOC(=O)c1ccc(N2C(=O)CC(N3CCC(C(=O)OCC)CC3)C2=O)cc1", "note": "(configuration not stated)", "inhibition": "2.05%"}, {"compound": "COc1ccc(S(=O)(=O)Nc2cccnc2)c(Cl)c1Cl", "inhibition": "9.26%"}]}]}
